Bioassay records as filed in PubChem BioAssay.
H9c2 protect: protects H9c2 cardiomyocytes from peroxide injury | H2O2 injury protection, ATPLite, 2 h | protection from H2O2 cell death, % at 20 µM | actives 0.63% (n = 360,000) | AID 588492;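 active = compounds giving at least 50% protection of heart cells from peroxide-induced death in the single-dose screen, raw or plate-pattern-corrected value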;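 also: 0% = DMSO wells with peroxide and 100% = DMSO wells without peroxide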
m-calpain inh: blocks pig calpain II enzyme activity; purified calpain II, fluorogenic peptide substrate, 30 min; inhibition, % at 16 µM; actives 0.37% (n = 220,000); AID 1236;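 active = inhibition above about 50%, limit read from the data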
beta cell repl: MIN6 beta-cell proliferation induction; proliferation, % at 10 µM; actives 0.29% (n = 330,000); MIN6 cells proliferation, ATPlite luminescence, 48 h; cells starved in 0.2% serum; 100% = growth in 10% serum; AID 2380;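 active = compounds whose signal lies at least 3.5 SD above the mean of all wells on their plate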;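 also: 0% = DMSO-treated cells in low-serum medium and 100% = 10% serum control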
FAS-TE inh: inhibitors of human fatty acid synthase thioesterase domain. P49327. recombinant FAS-TE, OMFH fluorogenic substrate, fluorescence endpoint. inhibition, % at 15 µM. actives 0.67% (n = 360,000). AID 602261;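 active = compounds whose normalised, plate-corrected inhibition of enzyme fluorescence in the single-dose primary screen is 50% or more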;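 also: 0% = DMSO with enzyme and 100% = substrate without enzyme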
aDG glyco act: increases alpha dystroglycan glycosylation; Pro5-aDG cells, alpha-DG glycosylation AlphaScreen (IIH6); 0% Pro5, 100% B10-LARGE cell signal; activation, % at 10 µM; actives 0.22% (n = 360,000);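 active = activation of at least 8% versus controls, or a plate z-score of at least 8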;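 also: Pro5 are CHO cells carrying HIG-tagged alpha-DG that lacks glycosylation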
H9c2 TAG inh: inhibitors of triacylglycerol accumulation. H9c2 cells, Nile Red lipid (TAG) fluorescence; cells loaded with 200 µM oleic acid. inhibition, % at 12.5 µM. actives 0.66% (n = 230,000). AID 651582;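 active = pattern-corrected inhibition of lipid staining of at least 50% with the nuclear-stain viability signal not falling by more than 50%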;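 also: 0% = DMSO wells and 100% = triacsin C control wells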
FAS-TE conf: confirmation of human fatty acid synthase thioesterase inhibitors; shares compounds with FAS-TE inh; recombinant FAS-TE, OMFH fluorogenic substrate, fluorescence; inhibition, % at 15 µM; actives 45% (n = 2,300);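 active = compounds inhibiting the enzyme by at least 50% at 15 µM in any one of the replicates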;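 also: 0% = enzyme with DMSO only and 100% = wells lacking enzyme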
aDG glyco conf: confirmation of alpha dystroglycan glycosylation activators. shares compounds with aDG glyco act. Pro5-aDG cells, alpha-DG glycosylation, IIH6 AlphaLISA; scaled to LARGE-overexpressing B10 cells as 100%. activation, % at 10 µM (by protocol). actives 17% (n = 600);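 active = activation of at least 7% in one or more replicates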;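 also: cells exposed to compound for two days before detection; 0% = DMSO-treated Pro5 cells and 100% = DMSO-treated B10-LARGE cells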
TAG conf: confirmation of triacylglycerol accumulation inhibitors; shares compounds with H9c2 TAG inh; H9c2 lipid accumulation, Nile Red fluorescence; cells loaded with 200 µM oleic acid; inhibition, % at 12.5 µM; actives 71% (n = 990); AID 651629;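 active = mean inhibition across replicates of 40% or more; inactive = mean inhibition below 40%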;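 also: plate controls were DMSO only wells for no effect and Triacsin C treated wells for full effect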
An asterisk follows results filed as active; i = inactive; . = no result given. Shown are actives, neighbours in structure and some others; about 2.3% of the full set was active somewhere.

SMILES	H9c2 protect	m-calpain inh	beta cell repl	FAS-TE inh	aDG glyco act	H9c2 TAG inh	others
CSCCC(c1nnnn1C(C)(C)C)N1CCC2(CC1)C(=O)NCN2c1ccccc1 (stereo not drawn)	21.4	.	.	4.4	-0.3	.
C=CCn1c(O)c(C(C)=Nc2ccc3c(c2)CCC3)c(=O)[nH]c1=O	3.3	15.5	-1.1	-3.3	-0.1	-15.8
OC1/C(=C/c2ccccc2F)N2CCC1CC2 (stereo not drawn)	6.7	8.9	2.5	-6.8	1.1	-18.2
O=c1[nH]c2ccccc2n1C1CCN(C(c2cccc3ccccc23)c2nnnn2Cc2ccccc2)CC1 (stereo not drawn)	16.2	.	.	80.2*	-0.7	.	FAS-TE conf=27.6
CCC(C)NC(=O)c1c(N)n(CCCOC)c2nc3ccccc3nc12 (stereo not drawn)	15.7	i	-3.4	7.8	0.2	.
O=c1[nH]c(=S)[nH]c(O)c1N=Nc1ccc2c(c1)OCCO2	-14.2	30.7	-6.0	-1.8	0.1	18.3
CCOC(=O)N(CC)c1ccc(C(O)(C(=O)OC)C(F)(F)F)cc1 (stereo not drawn)	-2.1	11.6	-2.2	-6.4	-0.1	.
CC(=O)OC12COC1CC(O)C1(C)C(=O)C(O)C3=C(C)C(O)CC(O)(C(OC(=O)c4ccccc4)C21)C3(C)C (stereo not drawn)	6.4	.	.	-3.0	-0.2	65.0*	TAG conf=85.2*
CCOC(=O)C1CCN(C(C)C(=O)c2c[nH]c3ccccc23)CC1 (stereo not drawn)	4.6	.	-1.3	-5.5	0.0	.
CC(C)n1c(=O)c(C=Nc2cccc([N+](=O)[O-])c2)c(O)n(CCc2ccccc2)c1=O	6.0	32.4	0.1	57.2*	-0.1	.	FAS-TE conf=18.2
COc1ccc(C(SCC(NC(=O)OCc2ccccc2)C(=O)O)c2ccc(OC)cc2)cc1 (stereo not drawn)	2.6	.	.	1.5	-0.2	9.9
CC(C)(C)n1nnnc1C(c1cccc2ccccc12)N1CCC2(CC1)C(=O)NCN2c1ccccc1 (stereo not drawn)	-7.8	.	.	76.8*	0.5	.	FAS-TE conf=19.1
CC(C)(C)n1nnnc1C(c1ccnc2ccccc12)N1CCC2(CC1)C(=O)NCN2c1ccccc1 (stereo not drawn)	1.7	.	.	-2.7	0.1	.
Cc1ccc(S(=O)(=O)N2Cc3cc(N4CCOCC4)ccc3-n3nncc3C2)cc1	6.4	.	.	-3.9	-0.2	.
O=C1c2ccccc2-n2nncc2C2c3cc(Br)ccc3CCN12 (stereo not drawn)	3.6	.	.	-2.1	-0.2	.
COc1ccc(-c2nc3ccc(C(=O)N4CCC5(CC4)OCCO5)cc3nc2-c2ccc(OC)cc2)cc1	4.9	.	-1.8	16.1	-0.1	.
O=c1[nH]c2ccccc2n1C1CCN(C(c2cc3ccccc3o2)c2nnnn2Cc2ccccc2)CC1 (stereo not drawn)	10.4	.	.	61.3*	-0.7	.	FAS-TE conf=-2.0
CN(Cc1ccccc1)Cc1ccccc1OC(=O)N(C)C	-2.9	-19.9	2.4	-7.6	58.0*	-26.2	aDG glyco conf=0.3
O=C1NCN(c2ccccc2)C12CCN(C(c1cccc3ccccc13)c1nnnn1Cc1ccccc1)CC2 (stereo not drawn)	-6.0	.	.	79.1*	-0.1	.	FAS-TE conf=4.0
C=CC[C@@H](CC/C=C/C=C/CC/C=C\[C@@H]1CSC([C@@H]2C[C@@H]2C)=N1)OC	-10.1	.	-5.0	-0.3	-0.2	39.2
O=C1NCN(c2ccccc2)C12CCN(C(c1ccnc3ccccc13)c1nnnn1Cc1ccccc1)CC2 (stereo not drawn)	4.0	.	.	7.1	-0.1	.
CSc1nc(N)c(N=Nc2ccc([As](=O)(O)O)cc2)c(=O)[nH]1	3.0	17.7	-2.9	53.7*	0.3	.	FAS-TE conf=59.2*
COc1cccc(N=Nc2c(O)[nH]c(=S)[nH]c2=O)c1	-14.6	33.2	-1.0	-2.6	0.2	56.6*	TAG conf=47.1*
COc1ccc(C[C@@H]2c3cc(O)c(OC)cc3CCN2C)cc1O	1.0	4.9	-3.4	-8.1	0.1	68.1*	TAG conf=9.5
COc1cc2c(c(OC)c1OC)-c1ccc(O)cc1C(NC(C)=O)CC2 (stereo not drawn)	-3.0	.	.	-3.8	-0.3	52.5*	TAG conf=57.6*
SMILES	H9c2 protect	m-calpain inh	beta cell repl	FAS-TE inh	aDG glyco act	H9c2 TAG inh	others
Cc1ccccc1-c1ccc2c(c1)C1c3c(-c4ccccc4)nnn3-c3ccccc3C(=O)N1CC2 (stereo not drawn)	8.2	.	.	78.6*	-0.1	.	FAS-TE conf=13.0
Cc1ccnc(-n2c(C)nc3ccccc3c2=O)c1	3.7	-10.8	-2.5	-10.5	7.8*	3.5	aDG glyco conf=0.6*
CC(=O)c1cn(CCCOc2ccccc2)c2ccccc12	-16.4	29.9	-3.9	15.0	6.3*	-6.1	aDG glyco conf=0.1
Cc1cc(OCC(=O)N2CCC(C(=O)NCC(C)C)CC2)c2c3c(c(=O)oc2c1)CCCC3	6.6	.	3.4	-7.9	-0.1	.
COc1ccc(N=Nc2c(O)[nH]c(=S)[nH]c2=O)cc1	-8.2	8.4	-3.2	-7.9	-0.2	4.4
CC1=CC(=C2C(=O)NC(=S)NC2=O)C=C(C(F)(F)F)N1Cc1ccccc1	-5.8	-3.5	-2.2	-1.4	0.1	53.9*	TAG conf=28.4
O=C(C(=O)N1CCOCC1)c1cn(CCCOc2ccccc2)c2ccccc12	3.3	1.6	-0.1	0.0	-0.1	-13.2
COC(=O)C1=C(c2ccc(OCc3ccccc3)cc2)C[C@@H]2CC[C@H]1N2C(=O)NCc1ccc(OC)c(OC)c1	2.4	.	-3.9	12.5	0.2	52.5*	TAG conf=29.1
COCCCn1c(N)c(C(=O)Nc2ccccc2)c2nc3ccccc3nc21	27.1	-54.8	-4.0	35.4	0.0	59.2*	TAG conf=71.8*
COc1ccc(CC2c3cc(OC)c(OC)cc3CCN2C)cc1OC (stereo not drawn)	3.0	19.9	-1.7	-4.8	-0.3	.
